# Source: PubChem
# Shiga inhibitor – A qHTS for Small Molecule Inhibitors of Shiga Toxin; Vero cells, Shiga toxin protein synthesis inhibition reporter; inhibition, % at 38.7 µM; actives 9.2% (n = 290,000); AID 2315, 2010; in the data active means inhibition mostly above about 28%, no sharp cut-off; inactive means mostly below about 43%; further: 0% is about no effect
# Pf growth 96h – Primary qHTS for delayed death inhibitors of the malarial parasite plastid, 96 hour incubation | actives 6.9% (n = 320,000) | AID 504834, 2011 | Potency, µM (series often up to 28.7 µM), inactives show at the top dose activity change, negative = inhibition, actives largely listed as inhibitors | P. falciparum luciferase reporter growth, 96 h; further: potency means the concentration at half of the fitted maximal effect; on the % scale 0 is the no-effect control and ±100 the full control effect
#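 Compounds incubated with erythrocytes infected by luciferase-expressing P. falciparum (2% hematocrit, 0.05% parasitemia final) for 96 hours, 37 C in 5% CO2. Growth inhibition scored as decreased luciferase luminescence.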
# HCV inh – qHTS Assay for Inhibitors of Hepatitis C Virus (HCV); Huh7.5.1 HCVcc-Cre infection, luciferase reporter, 44 h; Potency, µM (titrated, usually from 41.8 µM), for the others: at the top dose activity change, negative = inhibition, hits mostly inhibitors; actives 3.4% (n = 340,000); further: potency means the concentration at half of the fitted maximal effect; on the % scale 0 is the no-effect control and ±100 the full control effect
#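 Seed cells (1,000/well) for 4 h; treat with compound and infect with HCVcc-Cre, moi about 0.5. Incubate 44 h, then detect luciferase activity.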
# Pf growth 48h – Primary qHTS for delayed death inhibitors of the malarial parasite plastid, 48 hour incubation. P. falciparum luciferase growth in erythrocytes, 48 h. Potency, µM (titrated, usually from 28.7 µM), without a hit: at the top dose activity change, negative = inhibition, most hits filed as inhibitors. actives 5.9% (n = 310,000). AID 504832, 2011; further: potency means the concentration at half of the fitted maximal effect; on the % scale 0 is the no-effect control and ±100 the full control effect
#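 Luciferase-expressing P. falciparum in infected erythrocytes (2% hematocrit, 0.1% parasitemia final) in RPMI 1640/0.5% Albumax were exposed to compound for 48 hours at 37 C, 5% CO2; growth read as luminescence.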
# AMA1 RON2 block – qHTS for Inhibitors of AMA1-RON; Towards Development of Antimalarial Drug Lead: Primary Screen; AlphaScreen AMA1-biotinylated RON2 peptide binding; Potency, µM (series often up to 58.2 µM), inactives show at the highest dose activity change, negative = inhibition, hits mostly inhibitors; actives 0.2% (n = 360,000); AID 720542, 2013;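 further: potency means the concentration at half of the fitted maximal effect; 0% = vehicle wells and -100% = peptide control; nearly all actives have a fitted effect of over 45% in size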
#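 AMA1 (3D7) with his tag at 25 nM final met compounds first, then biotinylated RON2 peptide at 25 nM; detection used donor plus acceptor beads, 10 µg/mL apiece, read by AlphaScreen after 30 min at room temperature.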
# CHX counter – Cycloheximide Counterscreen for Small Molecule Inhibitors of Shiga Toxin | cell reporter, cycloheximide protein synthesis inhibition counterscreen | max response, % | actives 12% (n = 300,000) | AID 2314, 2010; in the data active means max response mostly above about 13%, no sharp cut-off; inactive means mostly below about 14%; further: read at 38.3 µM for the half of the compounds with a filed dose; 0% is about no effect
# * = called active by the depositor; ? = inconclusive; nt = no result given; + = active, no number; [ ] = remark or other dose. Rows were chosen to be rich in hits. Some 21% of all compounds tested hit in one or more screens of this group. Unless noted, the call rests on the fitted dose curve; in most records, active means well fitted curve in the direction sought with a large enough effect; inconclusive means small, poorly fitted or top-dose-only effect, or another doubt; inactive means no such curve, though single readings can be large; an effect the other way counts as inactive or inconclusive.
SMILES,Shiga inhibitor,Pf growth 96h,HCV inh,Pf growth 48h,AMA1 RON2 block,CHX counter
Cc1cccc(OCC(=O)NCc2nc(-c3ccccc3)no2)c1,1,?,1%,-1%,-4%,0
Fc1ccc(-c2csc(-c3ccncc3)n2)cc1,49*,-13%,?,-3%,-2%,31*
C=CCn1c(=O)c2ccccc2n2c(SC(C)C(N)=O)nnc12 (centres undefined),-4,16%,-7%,30%,-7%,-2
COc1ccccc1OC(C)C(=O)N(Cc1ccco1)C1CCS(=O)(=O)C1 (centres undefined),25*,?,13%,33%,-2%,14*
COc1cc(/C=N/Nc2nc(=O)[nH]nc2C)ccc1O,70*,?,16%,?,114%,37*
N/C(=N\OC(=O)C1CCCCC1)c1cccc(Br)c1,-7,4%,3%,-16%,19%,-3
O=C(CCCOc1ccccc1)Nc1nc2ccccc2[nH]1,68*,223%,-7%,278%,7%,34*
O=C(c1cnc2n(c1=O)CCS2)N(c1ccccc1)C1CCCCC1,7,6.6µM*,18%,?,-10%,-2
CCOc1ccc(S(=O)(=O)n2cc(-c3ccc(F)cc3)c(N)n2)cc1,-6,9.3µM*,?,nt,0%,9
O=C(C1CC1)N1N=C(C2CCCCC2)CC1(O)C(F)(F)F (centres undefined),-12,16%,-3%,-14%,-8%,1
COc1ccc(OCc2cccc(C(=O)Nc3ccc(CN4CCCCC4)cc3)c2)cc1,+,?,-27%,?,?,127*
O=C(COn1nnc2ccccc21)NCC1CCCCC1,89,0%,4%,97%,21%,28*
CCOC(=O)C1CCN(C(=O)c2cccc(Cl)c2)CC1,-7,7.4µM*,7%,-8%,5%,-2
COCCNC(=S)N1CCc2cc(OC)c(OC)cc2C1COc1ccc(C(C)C)cc1 (centres undefined),-19,8.3µM*,?,12µM*,?,-3
COC(=O)c1sccc1OCc1cccc(OC)c1,38,?,-20%,22%,25%,20
CC(C)OCC1CO1 (centres undefined),nt,36%,13%,22%,0%,nt
CCN(Cc1nc2ccccc2c(=O)[nH]1)C(=O)c1cc2c(s1)CCCCC2,nt,8%,0%,-1%,69%,nt
COc1cccc(-n2c(C)c3c(OC)cccc(=O)c3c2C)c1,-18,?,-19%,4.1µM*,?,8
CCSc1ccccc1C(=O)NC1CCCCC1,-1,-5%,2%,-27%,-1%,-2
CCn1c(CC(=O)Nc2ccccc2)nnc1SCC(=O)Nc1nnc(C)s1,-8,-18%,18%,10%,1%,-3
CCOC(=O)Cn1c(Br)nc2c1c(=O)[nH]c(=O)n2C,18,nt,-3%,-10%,-15%,1
CC1(C(=O)NS(=O)(=O)Cc2ccccc2)CCN1C(=O)C1(c2ccc(Cl)cc2)CCC1 (centres undefined),nt,nt,nt,nt,-1%,nt
Cc1ccc(N(CC(=O)NC2CCCCC2)C(=O)c2ccc(C)s2)cc1,-4,?,?,-19%,-4%,-2
O=[N+]([O-])c1ccc(-c2cn3c(n2)CCC3)cc1,104*,102%,-1%,72%,11%,57*
CC(C)N(C(=O)CSc1ccc(S(=O)(=O)N2CCCCC2)cn1)c1ccccc1,nt,?,?,8.3µM*,-13%,nt
SMILES,Shiga inhibitor,Pf growth 96h,HCV inh,Pf growth 48h,AMA1 RON2 block,CHX counter
COc1cccc(NC(=O)c2oc3ccccc3c2NC(=O)c2ccc3c(c2)OCO3)c1,13,-11%,-29%,-18%,-5%,3
C=CCSc1nnc(NC(=O)C23CC4CC(CC(NC(C)=O)(C4)C2)C3)s1,-11,-102%,5%,?,-7%,9
Cc1cc(C)cc(NC(=O)CCc2c(C)nn(-c3ccc(N4CCOCC4)nn3)c2C)c1,35,?,-9%,-2%,-8%,26*
CCc1cccc(C)c1NC(=O)COC(=O)C1CCN(S(=O)(=O)c2ccccc2)CC1,nt,0%,-5%[8.37 µM],-14%,11%,nt
Cc1nc2c(O)c3c(c(O)c2nc1C)C1C=CC3CC1,nt,nt,7.9µM*,nt,29%,nt
O=c1cc(Nc2ccc3c(c2)OCCO3)[nH]c(=O)n1-c1ccc(Cl)cc1,12,2%,4%,3%,11%,9
Cc1cc(/C=C2/NC(=O)N(c3ccccc3)C2=O)c(C)n1-c1cccnc1,91*,?,?,9%,-17%,59*
Cc1noc(C)c1COc1cccc(C(=O)Nc2ccc3c(c2)OCO3)c1,61*,-28%,-18%,55%,-8%,28*
CC1(C)SC(=S)N(/N=C/c2ccccc2O)C1N(O)C(=O)Nc1ccccc1 (centres undefined),52*,38%,11µM*,-27%,42%,21*
CCCS(=O)(=O)NC(=O)C1(C)CCN(C(=O)c2cccc(C(F)(F)F)c2)C1 (centres undefined),nt,nt,nt,nt,1%,nt
CCCCOc1ccc(-c2nc(-c3cccnc3)no2)cc1,80*,26%,-1%,45%,18%,25*
OC1CCN(Cc2cn(Cc3ccccc3)nc2-c2cc3ccccc3o2)CC1,9,-24%,?,13µM*,-8%,-3
O=C(COC(=O)Cc1n[nH]c(=O)c2ccccc12)Nc1ccc(Cl)cn1,nt,5%,2%,-7%,-5%,nt
CCOC(=O)/C(=N\Nc1ccc(OC)cc1)c1csc(Nc2ccccc2)n1,36,10µM*,1µM*,nt,-4%,13
COc1ccc(C(=O)N/C(=C\c2ccc(Cl)cc2)C(=O)NCCN2CCOCC2)cc1,nt,nt,nt,nt,4%,nt
CC(C)Cn1c(N)c(C(=O)COC(=O)CCc2nc3ccccc3s2)c(=O)n(C)c1=O,2,15%,?,21%,-4%,7
CC(C)c1cc(C(N)=O)c(NC(=O)c2cccc(COc3ccc(Cl)cc3)c2)s1,200*,nt,?,144%,-1%,70*
CC(C)(C)c1cc(C(=O)N/N=C/c2ccc(O)cc2)n(-c2ccccc2)n1,-6,-8%,-2%,9.3µM*,-2%,-2
COc1ccccc1/C=C1\SC(=O)N(CC(=O)NCCCn2ccnc2)C1=O,-3,?,10%,12µM*,1%,-1
CCOC(=O)c1ccc(NC(=O)CN(C)S(=O)(=O)c2ccc(Br)s2)cc1,23,20%,-23%,?,0%,16*
Cc1cc(=O)oc2c1ccc1oc(/C(=N/O)c3ccccc3)c(C)c12,-2,nt,6.3µM*,1.7µM*,-21%,6
Cc1cccc(-c2csc(N3CCC(C(N)=O)CC3)n2)c1,nt,14%,nt,?,nt,nt
